From PMC11062922 (Nature Chemical Biology, 2023)
Read-outs that look alike come from different tables or passages of the source.

Columns and labels:
Parameters in all cases: species or system human, MV4-11 + K-562 + COLO205 + SK-N-BE2 + OVCAR-8
[1] = system: ATM; details: read-out: apparent Kd, n = 1
[2] = system: GSK3A; details: read-out: apparent Kd; compound concentrations: 100 nM and 1000 nM (sheet 'Samples'), CATDS: 0.20080889855539999; n = 1
[3] = system: GSK3B; details: read-out: apparent Kd; compound concentrations: 100 nM and 1000 nM (sheet 'Samples'), CATDS: 0.19196654372997399; n = 1
[4] = system: PIK3CA; details: read-out: apparent Kd; compound concentrations: 100 nM and 1000 nM (sheet 'Samples'), CATDS: 0.224567790498646; n = 1
[5] = system: CDC42BPG; details: read-out: apparent Kd; compound concentrations: 100 nM and 1000 nM (sheet 'Samples'), CATDS: 0.370471808138506; n = 1
[6] = system: MAP3K1; details: read-out: apparent Kd; compound concentrations:100 nM and 1000 nM (sheet 'Samples'); n = 1
[7] = system: NUAK2; details: read-out: apparent Kd; compound concentrations:100 nM and 1000 nM (sheet 'Samples'); n = 1
[8] = system: PIK3CD; details: read-out: apparent Kd, n = 1
[9] = system: PLK1; details: read-out: apparent Kd; compound concentrations: 100 nM and 1000 nM (sheet 'Samples'), CATDS: 0.443689991043278; n = 1
[10] = system: EPHB2; details: read-out: apparent Kd; compound concentrations: 100 nM and 1000 nM (sheet 'Samples'), CATDS: 5.4073383937865198E-2; n = 1
[11] = system: EPHB4; details: read-out: apparent Kd; compound concentrations: 100 nM and 1000 nM (sheet 'Samples'), CATDS: 6.1726409917068299E-2; n = 1
[12] = system: ERCC2; details: read-out: apparent Kd; compound concentrations: 100 nM and 1000 nM (sheet 'Samples'), CATDS: 5.5764348636942303E-2; n = 1
[13] = system: GAK; details: read-out: apparent Kd; compound concentrations: 100 nM and 1000 nM (sheet 'Samples'), CATDS: 5.4131734373928597E-2; n = 1
[14] = system: MAPK11; details: read-out: apparent Kd; compound concentrations: 100 nM and 1000 nM (sheet 'Samples'), CATDS: 5.3024764927667702E-2; n = 1
[15] = system: MAPK9; details: read-out: apparent Kd, compound concentrations: 100 nM and 1000 nM (sheet 'Samples'), n = 1
[16] = system: PRKAG1; details: read-out: apparent Kd; compound concentrations: 100 nM and 1000 nM (sheet 'Samples'), CATDS: 0.16537945718140701; n = 1
[17] = system: PRKCQ; details: read-out: apparent Kd, compound concentrations: 100 nM and 1000 nM (sheet 'Samples'), n = 1
[18] = system: RPS6KA6; details: read-out: apparent Kd; compound concentrations: 100 nM and 1000 nM (sheet 'Samples'), CATDS: 5.8254455151346002E-2; n = 1
[19] = system: SRC; details: read-out: apparent Kd; compound concentrations: 100 nM and 1000 nM (sheet 'Samples'), CATDS: 5.8386134416648999E-2; n = 1
[20] = system: TNK1; details: read-out: apparent Kd; compound concentrations: 100 nM and 1000 nM (sheet 'Samples'), CATDS: 8.7272147556640506E-2; n = 1
[21] = system: TNK2; details: read-out: apparent Kd; compound concentrations: 100 nM and 1000 nM (sheet 'Samples'), CATDS: 6.9926040964812697E-2; n = 1
[22] = system: AKT3; details: read-out: apparent Kd, compound concentrations: 100 nM and 1000 nM (sheet 'Samples'), n = 1
[23] = system: COX5A; details: read-out: apparent Kd; compound concentrations: 100 nM and 1000 nM (sheet 'Samples'), CATDS: 0.36000634537809301; n = 1
[24] = system: MAPKAPK2; details: read-out: apparent Kd; compound concentrations: 100 nM and 1000 nM (sheet 'Samples'), CATDS: 0.330960581513286; n = 1
[25] = system: CLK4; details: read-out: apparent Kd, n = 1
[26] = system: CSNK1A1; details: read-out: apparent Kd; compound concentrations: 100 nM and 1000 nM (sheet 'Samples'), CATDS: 0.24083982314133201; n = 1
[27] = system: CSNK1D; details: read-out: apparent Kd; compound concentrations: 100 nM and 1000 nM (sheet 'Samples'), CATDS: 0.19928215700528701; n = 1
[28] = system: CDK16; details: read-out: apparent Kd, n = 1
[29] = system: CDK17; details: read-out: apparent Kd; compound concentrations:100 nM and 1000 nM (sheet 'Samples'); n = 1
[30] = system: CDK2; details: read-out: apparent Kd, n = 1
[31] = system: PAK4; details: read-out: apparent Kd; compound concentrations:100 nM and 1000 nM (sheet 'Samples'); n = 1
[32] = system: STK3; details: read-out: apparent Kd; compound concentrations:100 nM and 1000 nM (sheet 'Samples'); n = 1
[33] = system: STK4; details: read-out: apparent Kd; compound concentrations:100 nM and 1000 nM (sheet 'Samples'); n = 1
[34] = system: MAPK10; details: read-out: apparent Kd; compound concentrations: 100 nM and 1000 nM (sheet 'Samples'), CATDS: 0.16061628875685399; n = 1
[35] = system: MAPK14; details: read-out: apparent Kd; compound concentrations: 100 nM and 1000 nM (sheet 'Samples'), CATDS: 0.26404764630767302; n = 1
[36] = system: NLK; details: read-out: apparent Kd; compound concentrations: 100 nM and 1000 nM (sheet 'Samples'), CATDS: 0.289538211789438; n = 1
[37] = system: PRKCZ; details: read-out: apparent Kd; compound concentrations: 100 nM and 1000 nM (sheet 'Samples'), CATDS: 0.11125426430481999; n = 1
[38] = system: CDK5; details: read-out: apparent Kd; compound concentrations: 100 nM and 1000 nM (sheet 'Samples'), CATDS: 0.117408744054376; n = 1
[39] = system: CDK6; details: read-out: apparent Kd; compound concentrations: 100 nM and 1000 nM (sheet 'Samples'), CATDS: 8.47728191524936E-2; n = 1
[40] = system: CSNK2A1;CSNK2A3; details: read-out: apparent Kd; compound concentrations: 100 nM and 1000 nM (sheet 'Samples'), CATDS: 0.11670425999811999; n = 1
[41] = system: CSNK2A2; details: read-out: apparent Kd; compound concentrations: 100 nM and 1000 nM (sheet 'Samples'), CATDS: 0.126102528289014; n = 1
[42] = system: FLT3; details: read-out: apparent Kd; compound concentrations: 100 nM and 1000 nM (sheet 'Samples'), CATDS: 0.40008712572593402; n = 1
[43] = system: MYLK3; details: read-out: apparent Kd; compound concentrations: 100 nM and 1000 nM (sheet 'Samples'), CATDS: 8.3976923453049093E-2; n = 1
[44] = compound concentrations:100 nM and 1000 nM (sheet 'Samples')

Cc1c(C2=C(c3cn(C)c4ccccc34)C(=O)NC2=O)c2ccccc2n1C [RO0317777-000]
potency estimated from few doses ([1]; compound concentrations: 100 nM and 1000 nM (sheet 'Samples'), CATDS: 0.73643038354307599): 20.1 nM | potency estimated from few doses [2]: 343 nM | potency estimated from few doses [3]: 397 nM | potency estimated from few doses [4]: 247 nM

CC(C)c1ccc(-c2cc(-c3c[nH]nc3-c3ccccn3)ccn2)cc1 [GW682841X]
potency estimated from few doses ([1]; compound concentrations: 100 nM and 1000 nM (sheet 'Samples'), CATDS: 0.768793574743593): 216 nM | potency estimated from few doses [5]: 1220 nM

C[C@@H](Oc1cc(-n2cnc3ccc(CN4CCN(C)CC4)cc32)sc1C(N)=O)c1ccccc1C(F)(F)F [GSK461364]
potency estimated from few doses [1, 44]: 264 nM | potency estimated from few doses [6]: 102 nM | potency estimated from few doses [7]: 1280 nM | potency estimated from few doses [8, 44]: 214 nM | potency estimated from few doses [9]: 42.1 nM

CC(C)(O)CCc1cccc(C(=O)c2cnn(-c3ccc(F)cc3)c2N)c1 [RO3200935-000]
potency estimated from few doses ([1]; compound concentrations: 100 nM and 1000 nM (sheet 'Samples'), CATDS: 0.124711216224064): 182 nM | potency estimated from few doses [10]: 1310 nM | potency estimated from few doses [11]: 862 nM | potency estimated from few doses [12]: 1180 nM | potency estimated from few doses [13]: 1300 nM | potency estimated from few doses [14]: 1400 nM | potency estimated from few doses ([15]; CATDS: 4.8598107075800298E-2): 1970 nM | potency estimated from few doses ([8]; compound concentrations: 100 nM and 1000 nM (sheet 'Samples'), CATDS: 0.17871618509773601): 101 nM | potency estimated from few doses [16]: 114 nM | potency estimated from few doses ([17]; CATDS: 0.173893551056024): 105 nM | potency estimated from few doses [18]: 1020 nM | potency estimated from few doses [19]: 1020 nM | potency estimated from few doses [20]: 366 nM | potency estimated from few doses [21]: 615 nM

COC(=O)Nc1nc2ccc(Oc3ccc(NC(=O)Nc4cc(C(F)(F)F)ccc4F)cc3)cc2s1.Cl [GW693917A]
potency estimated from few doses [1, 44]: 222 nM

FC(F)(F)c1cccc(-c2nn3ncccc3c2-c2ccnc(Nc3ccc4c(c3)OCCO4)n2)c1 [GW827102X]
potency estimated from few doses ([22]; CATDS: 0.31242547502762402): 2070 nM | potency estimated from few doses [23]: 1560 nM | potency estimated from few doses [24]: 1830 nM

Cc1nc2sc3c(N)ncnc3c2c(C)c1C [RO4241984-000]
potency estimated from few doses ([1]; compound concentrations: 100 nM and 1000 nM (sheet 'Samples'), CATDS: 0.46387822436217502): 322 nM | potency estimated from few doses ([25]; compound concentrations: 100 nM and 1000 nM (sheet 'Samples'), CATDS: 0.213944296498185): 1410 nM | potency estimated from few doses [26]: 1060 nM | potency estimated from few doses [27]: 1710 nM

COc1cc(F)c(F)cc1C(=O)c1cnc(NC2CCN(S(C)(=O)=O)CC2)nc1N [RO4595655-000]
potency estimated from few doses [1, 44]: 157 nM | potency estimated from few doses [28, 44]: 1510 nM | potency estimated from few doses [29]: 1840 nM | potency estimated from few doses [30, 44]: 1210 nM | potency estimated from few doses [25, 44]: 1430 nM | potency estimated from few doses [31]: 1340 nM | potency estimated from few doses [32]: 2300 nM | potency estimated from few doses [33]: 1690 nM

O=c1c(Oc2ccc(F)cc2F)cc2cnc(NC3CCOCC3)nc2n1C1CC1 [RO4399247-000]
potency estimated from few doses ([22]; CATDS: 0.120130462725208): 1390 nM | potency estimated from few doses [34]: 690 nM | potency estimated from few doses [35]: 279 nM | potency estimated from few doses ([15]; CATDS: 0.111534825966063): 1740 nM | potency estimated from few doses [36]: 242 nM | potency estimated from few doses ([17]; CATDS: 0.10805556024324001): 1930 nM | potency estimated from few doses [37]: 1750 nM

NS(=O)(=O)c1ccc(Nc2cc(-c3ccc(O)c(F)c3)n[nH]2)cc1 [GW831091X]
potency estimated from few doses ([22]; CATDS: 8.6052459279118296E-2): 1690 nM | potency estimated from few doses ([28]; compound concentrations: 100 nM and 1000 nM (sheet 'Samples'), CATDS: 8.8636413805305694E-2): 1550 nM | potency estimated from few doses ([30]; compound concentrations: 100 nM and 1000 nM (sheet 'Samples'), CATDS: 0.14540297909740599): 491 nM | potency estimated from few doses [38]: 759 nM | potency estimated from few doses [39]: 1770 nM | potency estimated from few doses [40]: 770 nM | potency estimated from few doses [41]: 652 nM | potency estimated from few doses [42]: 99.2 nM | potency estimated from few doses [43]: 1830 nM
